For some of these results: Results with a measured potency or affinity are listed apart.
Tests used:
Parameters in all cases: scale not given: direction of the effect not stated beside the values
[1] = target: Protein translocase subunit SecA (Escherichia coli (strain K12)) (UniProt P10408); test: Assay to Identify E. coli SecA ATPase Inhibitors; assay type: functional; details: 30 µM
[2] = target: T1, Ubiquitin-activating enzyme e1, putative (Leishmania donovani (strain BPK282A1)) (UniProt E9BSI1); test: Leishmania donovani Ubiquitin Activating Enzyme (LdE1); assay type: functional; details: 30 µM
T1 sequence (whole entry): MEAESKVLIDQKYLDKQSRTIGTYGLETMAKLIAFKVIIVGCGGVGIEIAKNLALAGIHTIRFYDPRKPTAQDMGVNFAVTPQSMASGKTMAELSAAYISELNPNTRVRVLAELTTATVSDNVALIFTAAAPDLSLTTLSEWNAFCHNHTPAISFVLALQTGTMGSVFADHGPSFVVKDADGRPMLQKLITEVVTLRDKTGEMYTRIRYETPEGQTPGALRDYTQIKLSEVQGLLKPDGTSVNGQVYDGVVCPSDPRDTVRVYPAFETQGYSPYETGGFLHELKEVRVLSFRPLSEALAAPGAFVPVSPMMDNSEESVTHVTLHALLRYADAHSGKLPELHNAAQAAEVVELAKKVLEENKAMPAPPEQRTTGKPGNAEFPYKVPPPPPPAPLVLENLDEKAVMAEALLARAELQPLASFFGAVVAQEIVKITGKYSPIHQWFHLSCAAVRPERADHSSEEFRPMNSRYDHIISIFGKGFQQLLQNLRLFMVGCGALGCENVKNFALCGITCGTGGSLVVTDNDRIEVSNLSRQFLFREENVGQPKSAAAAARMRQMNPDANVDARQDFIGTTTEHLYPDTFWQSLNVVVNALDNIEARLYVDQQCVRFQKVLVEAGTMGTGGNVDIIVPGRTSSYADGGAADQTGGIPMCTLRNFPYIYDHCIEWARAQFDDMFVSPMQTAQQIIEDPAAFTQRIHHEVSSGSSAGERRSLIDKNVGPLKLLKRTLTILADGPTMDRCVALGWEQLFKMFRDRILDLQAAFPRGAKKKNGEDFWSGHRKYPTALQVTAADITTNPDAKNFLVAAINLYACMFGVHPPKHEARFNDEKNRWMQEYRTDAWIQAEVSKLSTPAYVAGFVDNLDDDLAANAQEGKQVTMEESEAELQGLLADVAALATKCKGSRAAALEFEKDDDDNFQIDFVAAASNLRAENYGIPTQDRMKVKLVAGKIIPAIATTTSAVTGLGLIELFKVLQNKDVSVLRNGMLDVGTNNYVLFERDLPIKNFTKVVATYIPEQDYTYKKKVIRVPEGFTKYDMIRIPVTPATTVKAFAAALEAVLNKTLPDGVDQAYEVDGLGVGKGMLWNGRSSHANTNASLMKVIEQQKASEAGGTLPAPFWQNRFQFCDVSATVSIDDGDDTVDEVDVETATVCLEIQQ

[3] = target: AMP-activated protein kinase, AMPK (Homo sapiens) (UniProt P54646+O43741+P54619+Q9UGJ0+Q9Y478+Q13131+Q9UGI9); test: AMP-dependent Kinase enzyme assay. An in vitro enzyme assay that detects ADP turnover that is directly proportional to AMPK activity. This uses naive AMPK that is activated during the assay with MK-8722; assay type: functional; details: 30 µM
[4] = target: Sialic acid-binding Ig-like lectin 9 (Homo sapiens) (UniProt Q9Y336); test: Hs-Siglec9 ALPHAscreen SOP 20170721; details: 10 µM
Sequence of Sialic acid-binding Ig-like lectin 9 (Homo sapiens) (Q9Y336 whole entry): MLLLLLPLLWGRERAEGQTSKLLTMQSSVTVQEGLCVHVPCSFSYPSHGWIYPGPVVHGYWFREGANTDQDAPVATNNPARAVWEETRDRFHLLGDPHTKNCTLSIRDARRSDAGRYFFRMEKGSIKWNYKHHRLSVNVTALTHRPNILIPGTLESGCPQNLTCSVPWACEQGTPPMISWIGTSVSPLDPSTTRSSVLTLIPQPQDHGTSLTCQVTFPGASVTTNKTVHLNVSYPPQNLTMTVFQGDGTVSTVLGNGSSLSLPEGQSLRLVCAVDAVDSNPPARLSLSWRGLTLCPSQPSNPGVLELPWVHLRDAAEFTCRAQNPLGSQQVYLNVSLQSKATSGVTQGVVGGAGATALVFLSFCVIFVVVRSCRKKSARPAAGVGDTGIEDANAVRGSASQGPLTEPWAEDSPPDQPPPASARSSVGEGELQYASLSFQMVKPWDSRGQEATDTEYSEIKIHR

Trypanosoma cruzi = test: Trypanosoma cruzi phosphomannomutase and mannose-1-phosphate guanylyltransferase assay; assay type: functional; details: 10 µM
[5] = target: T2, Arginase-2, mitochondrial (Homo sapiens) (UniProt P78540); test: in vitro enzyme assay to detect the production of urea directly proportional to the activity of Arginase II; assay type: functional; details: 33.3 µM; also: in the data most compounds retested in dose-response had high values
T2 sequence (whole entry): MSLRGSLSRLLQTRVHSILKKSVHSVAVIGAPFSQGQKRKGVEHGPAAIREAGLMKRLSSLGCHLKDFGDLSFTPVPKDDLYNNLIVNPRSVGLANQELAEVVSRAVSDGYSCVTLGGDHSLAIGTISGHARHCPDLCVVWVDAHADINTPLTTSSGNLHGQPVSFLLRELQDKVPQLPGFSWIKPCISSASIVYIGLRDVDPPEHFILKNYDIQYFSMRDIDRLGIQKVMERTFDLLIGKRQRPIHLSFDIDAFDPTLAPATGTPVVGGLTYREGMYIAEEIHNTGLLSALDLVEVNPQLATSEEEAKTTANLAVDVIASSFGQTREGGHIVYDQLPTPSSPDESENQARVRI

[6] = target: T3, Proteasome subunit beta (Trypanosoma cruzi) (UniProt O96673); test: Trypanosoma cruzi proteasome chymotrypsin-like activity (TcProtChymo) assay.; also: in the data most compounds retested in dose-response had high values; assay type: functional; details: 9.37 µM
T3 sequence (whole entry): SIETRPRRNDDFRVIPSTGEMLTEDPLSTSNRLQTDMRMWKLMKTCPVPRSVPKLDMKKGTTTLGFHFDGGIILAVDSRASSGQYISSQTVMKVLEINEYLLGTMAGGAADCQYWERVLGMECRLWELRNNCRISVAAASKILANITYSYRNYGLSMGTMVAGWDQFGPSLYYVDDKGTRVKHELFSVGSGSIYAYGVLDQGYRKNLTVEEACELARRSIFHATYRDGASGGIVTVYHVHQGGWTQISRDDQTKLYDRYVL

Homo sapiens = organism: Homo sapiens; test: To identify inhibition of the IFN signalling (Jak-Stat) pathway via expression of an eGFP reporter gene under the control of an IFN-stimulated response element (ISRE) containing MxA promoter.; assay type: functional; details: 30 µM
[7] = target: T4, Tyrosyl-tRNA synthetase, putative (Trypanosoma cruzi (strain CL Brener)) (UniProt Q4DSP6); test: Trypanosoma cruzi tyrosyl tRNA synthetase (TcYRS) _High Tyrosine SOP; assay type: functional; details: 30 µM; also: in the data most compounds retested in dose-response had high values
T4 sequence (whole entry): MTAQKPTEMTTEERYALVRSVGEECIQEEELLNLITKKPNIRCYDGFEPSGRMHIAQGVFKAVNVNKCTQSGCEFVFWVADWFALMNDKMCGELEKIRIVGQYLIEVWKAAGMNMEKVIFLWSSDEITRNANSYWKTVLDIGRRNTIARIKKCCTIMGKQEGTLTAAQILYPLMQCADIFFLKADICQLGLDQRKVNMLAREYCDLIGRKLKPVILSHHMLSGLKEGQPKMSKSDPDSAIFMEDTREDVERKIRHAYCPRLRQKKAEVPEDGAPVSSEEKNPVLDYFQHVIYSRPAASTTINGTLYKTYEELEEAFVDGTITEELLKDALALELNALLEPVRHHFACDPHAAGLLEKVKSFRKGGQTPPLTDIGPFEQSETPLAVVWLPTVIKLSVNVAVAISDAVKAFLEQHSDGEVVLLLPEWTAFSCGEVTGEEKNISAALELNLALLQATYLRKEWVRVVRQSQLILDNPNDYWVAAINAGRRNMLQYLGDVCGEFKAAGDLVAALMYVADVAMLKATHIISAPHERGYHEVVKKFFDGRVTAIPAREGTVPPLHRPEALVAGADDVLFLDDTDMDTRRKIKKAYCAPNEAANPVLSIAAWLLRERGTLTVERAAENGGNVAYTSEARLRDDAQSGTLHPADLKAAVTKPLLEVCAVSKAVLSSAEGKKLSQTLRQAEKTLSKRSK

[8] = target: T4, Tyrosyl-tRNA synthetase, putative (Trypanosoma cruzi (strain CL Brener)); test: Trypanosoma cruzi tyrosyl tRNA synthetase (TcYRS) SOP; assay type: functional; details: 30 µM
[9] = target: Chromo domain-containing protein 1 (Saccharomyces cerevisiae (strain ATCC 204508 / S288c) (Baker's yeast)) (UniProt P32657); test: ScCHD-1 Enzyme Inhibition Assay; assay type: functional; details: 30 µM; also: in the data most compounds retested in dose-response had high values
Sequence of Chromo domain-containing protein 1 (Saccharomyces cerevisiae (strain ATCC 204508 / S288c) (Baker's yeast)) (P32657 whole entry, the tested form may be a part): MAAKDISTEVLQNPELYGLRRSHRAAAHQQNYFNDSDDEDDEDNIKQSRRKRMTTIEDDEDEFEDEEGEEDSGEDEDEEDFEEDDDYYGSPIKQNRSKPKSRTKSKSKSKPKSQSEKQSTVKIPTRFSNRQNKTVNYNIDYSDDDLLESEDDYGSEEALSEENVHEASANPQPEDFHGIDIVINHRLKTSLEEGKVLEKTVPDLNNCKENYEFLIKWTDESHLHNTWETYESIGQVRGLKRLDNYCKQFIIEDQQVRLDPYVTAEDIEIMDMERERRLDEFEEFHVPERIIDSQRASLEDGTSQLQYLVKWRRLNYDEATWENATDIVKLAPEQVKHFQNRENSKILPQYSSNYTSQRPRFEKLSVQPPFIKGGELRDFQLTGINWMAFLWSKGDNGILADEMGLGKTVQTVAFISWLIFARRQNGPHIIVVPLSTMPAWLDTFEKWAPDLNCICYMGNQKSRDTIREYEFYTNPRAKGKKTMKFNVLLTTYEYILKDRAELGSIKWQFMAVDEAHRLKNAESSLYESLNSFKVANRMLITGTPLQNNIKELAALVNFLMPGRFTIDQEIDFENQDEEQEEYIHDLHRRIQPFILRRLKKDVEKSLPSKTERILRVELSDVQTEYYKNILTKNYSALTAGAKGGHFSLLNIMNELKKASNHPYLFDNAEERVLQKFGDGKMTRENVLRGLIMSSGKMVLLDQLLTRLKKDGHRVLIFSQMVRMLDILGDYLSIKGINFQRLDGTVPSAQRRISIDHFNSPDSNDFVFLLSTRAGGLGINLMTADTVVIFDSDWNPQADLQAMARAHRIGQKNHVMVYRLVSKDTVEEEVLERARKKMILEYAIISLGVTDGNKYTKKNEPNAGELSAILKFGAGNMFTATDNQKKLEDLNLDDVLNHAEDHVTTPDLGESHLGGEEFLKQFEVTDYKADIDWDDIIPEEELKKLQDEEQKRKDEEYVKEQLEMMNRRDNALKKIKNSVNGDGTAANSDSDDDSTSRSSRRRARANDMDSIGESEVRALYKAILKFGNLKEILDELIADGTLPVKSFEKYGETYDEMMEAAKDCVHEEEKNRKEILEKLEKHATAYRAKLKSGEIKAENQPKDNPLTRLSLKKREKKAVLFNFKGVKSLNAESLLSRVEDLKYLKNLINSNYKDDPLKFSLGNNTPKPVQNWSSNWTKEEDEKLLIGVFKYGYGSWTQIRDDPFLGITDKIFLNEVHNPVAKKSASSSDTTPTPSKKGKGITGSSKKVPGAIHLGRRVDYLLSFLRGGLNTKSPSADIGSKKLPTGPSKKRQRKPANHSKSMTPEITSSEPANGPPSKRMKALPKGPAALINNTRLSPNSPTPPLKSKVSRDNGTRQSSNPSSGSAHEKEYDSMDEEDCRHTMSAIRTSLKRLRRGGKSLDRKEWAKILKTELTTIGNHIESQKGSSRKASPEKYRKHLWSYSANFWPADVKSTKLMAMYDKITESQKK

Sequence of Protein translocase subunit SecA (Escherichia coli (strain K12)) (P10408 whole entry): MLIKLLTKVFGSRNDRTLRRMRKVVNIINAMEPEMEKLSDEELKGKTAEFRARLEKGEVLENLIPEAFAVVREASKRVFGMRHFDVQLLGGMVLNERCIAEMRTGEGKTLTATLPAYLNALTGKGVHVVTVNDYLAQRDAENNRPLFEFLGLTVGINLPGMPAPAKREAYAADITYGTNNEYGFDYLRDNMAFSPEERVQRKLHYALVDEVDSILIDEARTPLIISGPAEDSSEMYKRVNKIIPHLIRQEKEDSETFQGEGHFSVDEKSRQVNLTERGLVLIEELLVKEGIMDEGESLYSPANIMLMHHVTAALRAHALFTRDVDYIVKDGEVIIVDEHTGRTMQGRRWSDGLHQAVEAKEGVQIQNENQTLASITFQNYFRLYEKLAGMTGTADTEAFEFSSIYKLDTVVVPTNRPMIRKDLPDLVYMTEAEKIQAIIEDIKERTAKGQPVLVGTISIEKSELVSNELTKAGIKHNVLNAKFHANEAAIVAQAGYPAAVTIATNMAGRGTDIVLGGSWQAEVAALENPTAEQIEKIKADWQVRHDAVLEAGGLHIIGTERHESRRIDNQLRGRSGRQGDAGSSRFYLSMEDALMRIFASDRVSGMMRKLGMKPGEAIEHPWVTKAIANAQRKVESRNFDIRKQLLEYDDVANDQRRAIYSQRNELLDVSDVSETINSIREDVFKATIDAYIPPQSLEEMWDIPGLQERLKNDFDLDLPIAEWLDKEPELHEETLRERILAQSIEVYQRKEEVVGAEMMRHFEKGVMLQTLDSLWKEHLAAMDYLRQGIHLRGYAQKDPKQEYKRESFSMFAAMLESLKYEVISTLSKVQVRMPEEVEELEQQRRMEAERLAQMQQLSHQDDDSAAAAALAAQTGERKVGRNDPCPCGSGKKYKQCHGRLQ

SMILES | Percent Effect [1] [%] | Percent Effect [2] [%] | Percent Effect [3] [%] | Percent Effect [4] [%] | Percent Effect (Trypanosoma cruzi) [%] | Percent Effect [5] [%] | Percent Effect [6] [%] | Percent Effect (Homo sapiens) [%] | Percent Effect [7] [%] | Percent Effect [8] [%] | Percent Effect [9] [%]
Cc1nc(C)n(CC2CCCCN2CC(=O)Nc2nncs2)n1 (stereo not given) | -8.22 | 2.67 | -1.04 | 1.02 | -2.04 | 2.6 | 2.79 | -3.85 | 2.73 | 11.1 | -5.05
O=C(NCCc1cccc(O)c1)NC1CCN(c2ccccc2)C1=O (stereo not given) | -7.43 | 0 | 2.02 | -1.23 | -2.82 | 1.04 | 11.7 | -6.77 | -1.64 | 1.24 | -4.31
c1ccc(N2CCCC3(COCCN(c4nccs4)C3)C2)nc1 (stereo not given) | 0.192 | 0 | -5.45 | 16.4 | 11.7 | 0.399 | 16 | 31.6 | 16.7 | 23.5 | 10.7
CC1CCN(S(=O)(=O)NCc2ccccc2Cn2cncn2)CC1 | -3.83 | 13.9 | 6.66 | 0.681 | -1.54 | 3.23 | 13.4 | 10.6 | 3.12 | 20.2 | -23.4
Cn1cc(CN2CC[C@H]3C[C@H](c4nc(C5CC5)cs4)O[C@@H]3C2)cn1 | -0.2 | 18.2 | -0.28 | 13.1 | 6.59 | -9.65 | 10.8 | 12.1 | 4.3 | 16.1 | -1.85
OCC1CCCN1c1cc(NCCc2c[nH]c3ccccc23)ncn1 (stereo not given) | -4.95 | 0 | 12.3 | -7.58 | -2.15 | 0 | 18.6 | 35.3 | 1.07 | 7.5 | -5.88
Cc1cc(C[C@@H]2CCC[C@H]2NCc2cc(C)c(O)c(C)c2)on1 | 0.891 | 9.46 | 18.3 | -0.421 | -9.88 | -0.232 | 15.1 | 41.8 | 0 | 9.09 | -12.1
COCC(=O)NCCn1ccc2c(OC)cccc21 | -0.301 | 17.3 | 0.941 | 6.9 | 0.393 | -3.7 | 10.5 | 19.7 | 6.35 | 15.4 | -8
Cc1n[nH]cc1CNc1ccc2c(c1)CN(C(=O)OC(C)(C)C)CC2 | -2.19 | 5.2 | -9.51 | 0.686 | 2.26 | -8.28 | 15.5 | 68.8 | 2.15 | 3.7 | -6.66
O=C(c1cc(F)ccc1F)C1CCN(C(=O)c2ccccn2)CC1 | -3.32 | 13 | 3.21 | -2.77 | 1.27 | 3.58 | 17.1 | 21.7 | 7.62 | 23.5 | -13.2
O=C(c1ccn(-c2cccc(Cl)c2)n1)N1CCN(C2CC2)CC1 | -11.5 | 10.4 | -3.12 | 2.64 | -4.49 | -1.78 | 27.5 | 29.6 | -0.971 | -4.88 | -3.18
NC(=O)c1cnn2c1NCC(CNCCc1ccco1)C2 (stereo not given) | -1.64 | 2.63 | 2.04 | -0.712 | -5.26 | 3.45 | 8.86 | 7.72 | 2.45 | 7.32 | -1.74
CCc1ccc(CN(CCCn2ccnc2)Cc2ccc(C)s2)o1 | -8.95 | 1.35 | 1.91 | 2.18 | -0.79 | -3.94 | 9.36 | 38.5 | 0 | -6.49 | -8.71
COc1c(CNC2CCN(c3ncccn3)CC2)c(C(C)C)nn1C | -4.79 | 10.5 | 4.83 | -4.46 | -6.26 | 7.55 | 2.79 | -4.77 | 6.4 | 16.1 | -4.31
CCCC(C)CN1CCC(n2cc(CCCO)nn2)CC1 (stereo not given) | -3.6 | 4.17 | -2.5 | 0.0396 | 1.46 | 1.32 | 2.28 | -7.18 | 4.21 | 5.13 | 0.69
Cc1noc(NC(=O)c2ccc(C)c(F)c2)n1 | -3.93 | 20.2 | 3.63 | -2.91 | 4.63 | 0 | 11.7 | 64 | 9.36 | 26.6 | -5.98
CC(C)c1ccc(C(C)NC(=O)N2CCC(n3cncn3)CC2)cc1 (stereo not given) | -4.08 | 10.1 | -2.45 | 13.7 | -3.87 | 0 | 5.49 | 13.3 | 3.45 | 8.86 | -3.06
O=C(c1ccc(F)cc1)N1CCN2C[C@H](OCc3ccccn3)C[C@H]2C1 | -5.08 | 8.11 | 5.44 | -1.47 | -2.83 | 1.59 | 20.7 | -8.06 | 7.57 | 12.8 | 1.66
CCCS(=O)(=O)NCc1cccnc1OCC | 0.771 | 2.6 | -1.14 | 3.55 | 1.28 | -5.52 | 6.32 | 13.3 | 1.07 | -1.24 | -7.12
O=C(c1cnccn1)N1C[C@@H]2CC[C@H](C1)N(C(=O)Cc1ccsc1)C2 | -5.86 | 2.6 | 5.34 | 4.9 | -4.82 | -16.6 | 9.32 | 8.73 | 5.38 | 3.7 | -0.624

From ChEMBL document CHEMBL3988442, “University of Dundee, Small-Polar-MMV Screening Library” (2021)
